For 20 molecules, Potency results are on record in PubChem BioAssay (NCATS).

The other results are listed elsewhere or left out. Inconclusive results are not listed. Activity calls are given as the source filed them. Calls come from the whole dose curve; as a rule, active = well fitted inhibition curve with a large enough effect; inconclusive = small, poorly fitted or top-dose-only effect, or another doubt; inactive = no such curve, though single readings can be large or run the other way.
Potency is the fitted concentration of half-maximal effect.

Chain of DNA polymerase kappa (Homo sapiens) (Q9UBT6 whole entry, looked up): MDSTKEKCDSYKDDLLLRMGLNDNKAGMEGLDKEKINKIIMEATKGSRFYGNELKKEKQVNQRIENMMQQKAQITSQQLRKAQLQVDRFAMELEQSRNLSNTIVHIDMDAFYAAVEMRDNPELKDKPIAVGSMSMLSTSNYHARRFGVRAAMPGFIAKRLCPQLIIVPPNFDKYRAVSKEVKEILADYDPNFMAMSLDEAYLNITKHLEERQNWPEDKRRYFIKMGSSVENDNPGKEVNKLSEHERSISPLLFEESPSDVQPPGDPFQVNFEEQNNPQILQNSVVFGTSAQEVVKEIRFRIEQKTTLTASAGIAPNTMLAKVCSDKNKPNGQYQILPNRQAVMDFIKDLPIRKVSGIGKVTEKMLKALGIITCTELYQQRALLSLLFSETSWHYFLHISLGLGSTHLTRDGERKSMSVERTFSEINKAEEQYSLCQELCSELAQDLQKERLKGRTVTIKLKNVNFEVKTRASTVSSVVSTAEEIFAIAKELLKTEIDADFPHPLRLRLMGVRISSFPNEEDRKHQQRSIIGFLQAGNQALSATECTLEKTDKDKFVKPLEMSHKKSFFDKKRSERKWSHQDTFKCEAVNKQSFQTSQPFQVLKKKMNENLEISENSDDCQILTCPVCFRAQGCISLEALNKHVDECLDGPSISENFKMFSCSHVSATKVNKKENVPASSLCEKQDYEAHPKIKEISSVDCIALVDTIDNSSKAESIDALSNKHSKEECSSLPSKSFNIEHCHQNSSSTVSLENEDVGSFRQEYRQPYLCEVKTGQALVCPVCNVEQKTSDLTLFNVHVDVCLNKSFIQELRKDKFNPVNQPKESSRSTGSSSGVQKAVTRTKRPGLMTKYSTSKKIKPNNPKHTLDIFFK

The experiment concerns the target DNA polymerase kappa (Homo sapiens) (UniProt Q9UBT6). Briefly: qHTS for Inhibitors of Polymerase Kappa: Confirmatory Assay for Cherry-picked Compounds (AID 720501). To be noted: purified Pol-kappa, fluorescent strand-displacement substrate. The text has this:
The processing and repair of DNA inter-strand crosslinks (ICL) in eukaryotic cells are extremely complex, potentially involving multiple DNA repair and damage tolerance pathways, including homologous recombination, nucleotide excision repair, translesion synthesis (TLS), and cell cycle checkpoints. […] A 1536-well format, fluorescence based, high-throughput screen (AID 588579) was developed in collaboration with the Oregon Health & Science University to screen for inhibitors of the Pol-kappa enzyme. This assay was used to validate the activity of the selected compounds from the primary screen against the human Pol-kappa. Inhibition is the desired outcome for this assay. NIH Chemical Genomics Center [NCGC] NIH Molecular Libraries Probe Centers Network [MLPCN] MLPCN Grant: MH094179 Assay Submitter (PI): Stephen Lloyd, Oregon Health & Science University
Three microliters of reagents (buffer in column 3 and 4 as negative control and 10 nM Pol-kappa in columns 1, 2, and 5-48) were dispensed into a 1536-well black solid-bottom plate. Compounds (23 nL) were transferred via Kalypsys pin tool equipped with 1536-pin array. The plates were then incubated for 15 min at room temperature, and 1 uL of substrate was added to start the reaction for a final concentration of 50 nM. The substrate was made by the annealing of unlabeled oligodeoxynucleotide primer (59-[…]-39) and TAMRA-labeled reporter strand (59-[…]-6-TAMRA-39) to oligodeoxynucleotide template labeled with BHQ-2 (59-BHQ-2-[…]-39) described in detail at the Yamanaka et.al. (PLOS, 2012) reference paper. The assay plates were initially read after 0 min and again after 10 min of kinetic reaction using the PerkinElmer Viewlux reader equipped with 525 nm excitation and 598 nm emission filters.
On the technique in general: Quantitative high-throughput screening tests each substance at several concentrations.
Regarding `Cc1ccc(-c2nn(-c3ccccc3)cc2/C=C2\SC(=S)N(CCCCCC(=O)O)C2=O)o1`, the Potency was 33.6 µM (active).
On to `O=C(O)C(c1ccccc1)N1C(=O)/C(=C\c2ccc(-c3cccc(Cl)c3)o2)SC1=S` (stereo not given), for which the Potency was 29.9 µM (active).
In the case of `O=C1NN(c2ccccc2)C(=O)/C1=C/c1ccc(-c2cccc(C(=O)O)c2)o1` it was 16.8 µM (active).
In the case of `COCCNC(=O)Nc1ccc2nc(-c3ccco3)c(-c3ccco3)nc2c1` it was 3.77 µM (active); in that of `Cc1cc(/C=C2\SC(=O)N(C)C2=O)c(C)n1-c1cccc(C(=O)O)c1`, 9.47 µM (active).
As for `COc1cc(/C=C2/C(=O)NN(c3ccc(F)cc3)C2=O)cc([N+](=O)[O-])c1O`, the figure is 37.7 µM (active).
`O=C(O)c1ccc(NS(=O)(=O)c2ccc3c(c2)C(=O)c2cc(S(=O)(=O)Nc4ccc(C(=O)O)cc4)ccc2-3)cc1`: the Potency was 16.8 µM (active).
In the case of `O=C1COc2c1ccc(O)c2O` it was 6.7 µM (active); in that of `CCOc1ccccc1/C=c1\sc2nc(-c3ccco3)nn2c1=O`, 47.4 µM (active); in that of `COc1ccc(CNC(=O)c2nnn(CC(=O)Nc3cc(C)cc(C)c3)c2N)cc1`, 47.4 µM (active).
As for `COc1ccc2[nH]c3c(C)c4cc[n+](C)cc4c(C)c3c2c1`, the figure is 1.34 µM (active); as for `O=C(O)C1CCN(c2ccc([N+](=O)[O-])cc2[N+](=O)[O-])CC1`, 42.3 µM (active); as for `COc1ccccc1C(=O)N/C(=C/c1ccco1)C(=O)Nc1ccc(C(=O)O)cc1`, 15 µM (active).
As for `Cc1ccc2cc(/C=N/Nc3ccc(C(=O)O)cc3)c(Cl)nc2c1`, the figure is 26.7 µM (active); as for `CN(C)CCNC(=O)c1ccc(Cl)c2cc3ccccc3nc12`, 21.2 µM (active); as for `Cc1ccc(-c2nc(SCc3ccc(Br)cc3)n3[nH]c(=O)cc3n2)cc1`, 16.8 µM (active).
As to `CCc1nc2cccnc2n1-c1ccc(C(=O)O)cc1`, the Potency was 18.9 µM (active).
In the case of `O=C(c1cc2c(s1)CCC2)N1CCN(c2ccccc2)CC1` it was 42.3 µM (active); in that of `CCOc1cccc2c1N[C@@H](c1ccc(C(=O)O)cc1)[C@H]1CC=C[C@@H]21`, 2.38 µM (active).
As for `NC(CSC(c1ccccc1)(c1ccccc1)c1ccc(-c2ccccc2)cc1)C(=O)O` (stereo not given), the figure is 67 µM (active).
